Laboratory results from the supplement of paper PMC4466140.

Biological target: AgAbp1
Experiment: SPOT peptide array binding signal intensity (averaged, normalized) (arbitrary units (background-subtracted, floor 0; scale differs between SH3 domains)); higher = stronger binding of the SH3 domain to the peptide
How it was run: (§1)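 The binding signal is the normalized, background-subtracted spot intensity averaged over replicates; its arbitrary units differ between domains. It was obtained by incubating 10 μg/ml GST-fused SH3 domains from four yeast species overnight at 4°C in TBS-based blocking buffer on cellulose membranes with synthetic 15-mer peptides, cysteines replaced by serines, then detecting with anti-GST antibody, HRP anti-mouse secondary and luminol.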

Row | Binder | SPOT peptide array binding signal intensity
1 | ANNQGPPNLPARDKS | 4.5

Biological target: AgBbc1
Experiment: as above
How it was run: as §1

Row | Binder | SPOT peptide array binding signal intensity
2 | ANNQGPPNLPARDKS | 0.25

Biological target: AgBem1-D1
Experiment: as above
How it was run: as §1

Row | Binder | SPOT peptide array binding signal intensity
3 | ANNQGPPNLPARDKS | 3.5

Biological target: AgBzz1-D1
Experiment: as above
How it was run: as §1

Row | Binder | SPOT peptide array binding signal intensity
4 | ANNQGPPNLPARDKS | 9.5

Biological target: AgBzz1-D2
Experiment: as above
How it was run: as §1

Row | Binder | SPOT peptide array binding signal intensity
5 | ANNQGPPNLPARDKS | 4

Biological target: AgCyk3
Experiment: as above
How it was run: as §1

Row | Binder | SPOT peptide array binding signal intensity
6 | ANNQGPPNLPARDKS | ≤ 0

Biological target: AgFus1
Experiment: as above
How it was run: as §1

Row | Binder | SPOT peptide array binding signal intensity
7 | ANNQGPPNLPARDKS | ≤ 0

Biological target: AgHof1
Experiment: as above
How it was run: as §1

Row | Binder | SPOT peptide array binding signal intensity
8 | ANNQGPPNLPARDKS | 1

Biological target: AgHse1
Experiment: as above
How it was run: as §1

Row | Binder | SPOT peptide array binding signal intensity
9 | ANNQGPPNLPARDKS | ≤ 0

Biological target: AgLsb1
Experiment: as above
How it was run: as §1

Row | Binder | SPOT peptide array binding signal intensity
10 | ANNQGPPNLPARDKS | 144

Biological target: AgLsb4
Experiment: as above
How it was run: as §1

Row | Binder | SPOT peptide array binding signal intensity
11 | ANNQGPPNLPARDKS | 4990

Biological target: AgMyo5
Experiment: as above
How it was run: as §1

Row | Binder | SPOT peptide array binding signal intensity
12 | ANNQGPPNLPARDKS | ≤ 0

Biological target: AgNbp2
Experiment: as above
How it was run: as §1

Row | Binder | SPOT peptide array binding signal intensity
13 | ANNQGPPNLPARDKS | ≤ 0

Biological target: AgRvs167
Experiment: as above
How it was run: as §1

Row | Binder | SPOT peptide array binding signal intensity
14 | ANNQGPPNLPARDKS | 274

Biological target: AgSho1
Experiment: as above
How it was run: as §1

Row | Binder | SPOT peptide array binding signal intensity
15 | ANNQGPPNLPARDKS | ≤ 0

Biological target: AgSla1-D1-D2
Experiment: as above
How it was run: as §1

Row | Binder | SPOT peptide array binding signal intensity
16 | ANNQGPPNLPARDKS | ≤ 0

Biological target: AgSla1-D3
Experiment: as above
How it was run: as §1

Row | Binder | SPOT peptide array binding signal intensity
17 | ANNQGPPNLPARDKS | 0.75

Biological target: CaAbp1-D1
Experiment: as above
How it was run: as §1

Row | Binder | SPOT peptide array binding signal intensity
18 | ANNQGPPNLPARDKS | 8

Biological target: CaAbp1-D2
Experiment: as above
How it was run: as §1

Row | Binder | SPOT peptide array binding signal intensity
19 | ANNQGPPNLPARDKS | 18.5

Biological target: CaBbc1
Experiment: as above
How it was run: as §1

Row | Binder | SPOT peptide array binding signal intensity
20 | ANNQGPPNLPARDKS | 20.5

Biological target: CaBem1-D1
Experiment: as above
How it was run: as §1

Row | Binder | SPOT peptide array binding signal intensity
21 | ANNQGPPNLPARDKS | ≤ 0

Biological target: CaBzz1-D1
Experiment: as above
How it was run: as §1

Row | Binder | SPOT peptide array binding signal intensity
22 | ANNQGPPNLPARDKS | 6.5

Biological target: CaBzz1-D2
Experiment: as above
How it was run: as §1

Row | Binder | SPOT peptide array binding signal intensity
23 | ANNQGPPNLPARDKS | 4.5

Biological target: CaCyk3
Experiment: as above
How it was run: as §1

Row | Binder | SPOT peptide array binding signal intensity
24 | ANNQGPPNLPARDKS | ≤ 0

Biological target: CaFus1
Experiment: as above
How it was run: as §1

Row | Binder | SPOT peptide array binding signal intensity
25 | ANNQGPPNLPARDKS | ≤ 0

Biological target: CaHof1
Experiment: as above
How it was run: as §1

Row | Binder | SPOT peptide array binding signal intensity
26 | ANNQGPPNLPARDKS | ≤ 0

Biological target: CaHse1
Experiment: as above
How it was run: as §1

Row | Binder | SPOT peptide array binding signal intensity
27 | ANNQGPPNLPARDKS | 38.8

Biological target: CaLsb1
Experiment: as above
How it was run: as §1

Row | Binder | SPOT peptide array binding signal intensity
28 | ANNQGPPNLPARDKS | ≤ 0

Biological target: CaLsb4
Experiment: as above
How it was run: as §1

Row | Binder | SPOT peptide array binding signal intensity
29 | ANNQGPPNLPARDKS | 5930

Biological target: CaMyo5
Experiment: as above
How it was run: as §1

Row | Binder | SPOT peptide array binding signal intensity
30 | ANNQGPPNLPARDKS | 0.5

Biological target: CaNbp2
Experiment: as above
How it was run: as §1

Row | Binder | SPOT peptide array binding signal intensity
31 | ANNQGPPNLPARDKS | ≤ 0

Biological target: CaRvs167
Experiment: as above
How it was run: as §1

Row | Binder | SPOT peptide array binding signal intensity
32 | ANNQGPPNLPARDKS | 2230

Biological target: CaRvs167-3
Experiment: as above
How it was run: as §1

Row | Binder | SPOT peptide array binding signal intensity
33 | ANNQGPPNLPARDKS | 3

Biological target: CaSho1
Experiment: as above
How it was run: as §1

Row | Binder | SPOT peptide array binding signal intensity
34 | ANNQGPPNLPARDKS | ≤ 0

Biological target: CaSla1-D1-D2
Experiment: as above
How it was run: as §1

Row | Binder | SPOT peptide array binding signal intensity
35 | ANNQGPPNLPARDKS | ≤ 0

Biological target: CaSla1-D3
Experiment: as above
How it was run: as §1

Row | Binder | SPOT peptide array binding signal intensity
36 | ANNQGPPNLPARDKS | ≤ 0

Biological target: ScAbp1
Experiment: as above
How it was run: as §1

Row | Binder | SPOT peptide array binding signal intensity
37 | ANNQGPPNLPARDKS | 7

Biological target: ScBbc1
Experiment: as above
How it was run: as §1

Row | Binder | SPOT peptide array binding signal intensity
38 | ANNQGPPNLPARDKS | 2

Biological target: ScBem1-D1
Experiment: as above
How it was run: as §1

Row | Binder | SPOT peptide array binding signal intensity
39 | ANNQGPPNLPARDKS | ≤ 0

Biological target: ScBzz1-D1
Experiment: as above
How it was run: as §1

Row | Binder | SPOT peptide array binding signal intensity
40 | ANNQGPPNLPARDKS | 5

Biological target: ScBzz1-D2
Experiment: as above
How it was run: as §1

Row | Binder | SPOT peptide array binding signal intensity
41 | ANNQGPPNLPARDKS | 1

Biological target: ScCyk3
Experiment: as above
How it was run: as §1

Row | Binder | SPOT peptide array binding signal intensity
42 | ANNQGPPNLPARDKS | ≤ 0

Biological target: ScFus1
Experiment: as above
How it was run: as §1

Row | Binder | SPOT peptide array binding signal intensity
43 | ANNQGPPNLPARDKS | 2

Biological target: ScHof1
Experiment: as above
How it was run: as §1

Row | Binder | SPOT peptide array binding signal intensity
44 | ANNQGPPNLPARDKS | 2

Biological target: ScHse1
Experiment: as above
How it was run: as §1

Row | Binder | SPOT peptide array binding signal intensity
45 | ANNQGPPNLPARDKS | 42.5

Biological target: ScLsb1
Experiment: as above
How it was run: as §1

Row | Binder | SPOT peptide array binding signal intensity
46 | ANNQGPPNLPARDKS | 645

Biological target: ScLsb2
Experiment: as above
How it was run: as §1

Row | Binder | SPOT peptide array binding signal intensity
47 | ANNQGPPNLPARDKS | 5

Biological target: ScLsb3
Experiment: as above
How it was run: as §1

Row | Binder | SPOT peptide array binding signal intensity
48 | ANNQGPPNLPARDKS | 7290

Biological target: ScLsb4
Experiment: as above
How it was run: as §1

Row | Binder | SPOT peptide array binding signal intensity
49 | ANNQGPPNLPARDKS | 4380

Biological target: ScMyo3
Experiment: as above
How it was run: as §1

Row | Binder | SPOT peptide array binding signal intensity
50 | ANNQGPPNLPARDKS | ≤ 0

Biological target: ScMyo5
Experiment: as above
How it was run: as §1

Row | Binder | SPOT peptide array binding signal intensity
51 | ANNQGPPNLPARDKS | ≤ 0

Biological target: ScNbp2
Experiment: as above
How it was run: as §1

Row | Binder | SPOT peptide array binding signal intensity
52 | ANNQGPPNLPARDKS | ≤ 0

Biological target: ScPex13
Experiment: as above
How it was run: as §1

Row | Binder | SPOT peptide array binding signal intensity
53 | ANNQGPPNLPARDKS | 472

Biological target: ScRvs167
Experiment: as above
How it was run: as §1

Row | Binder | SPOT peptide array binding signal intensity
54 | ANNQGPPNLPARDKS | 2820

Biological target: ScSho1
Experiment: as above
How it was run: as §1

Row | Binder | SPOT peptide array binding signal intensity
55 | ANNQGPPNLPARDKS | ≤ 0

Biological target: ScSla1-D1-D2
Experiment: as above
How it was run: as §1

Row | Binder | SPOT peptide array binding signal intensity
56 | ANNQGPPNLPARDKS | ≤ 0

Biological target: ScSla1-D3
Experiment: as above
How it was run: as §1

Row | Binder | SPOT peptide array binding signal intensity
57 | ANNQGPPNLPARDKS | 0.75

Biological target: SpAbp1-D1
Experiment: as above
How it was run: as §1

Row | Binder | SPOT peptide array binding signal intensity
58 | ANNQGPPNLPARDKS | ≤ 0

Biological target: SpBbc1
Experiment: as above
How it was run: as §1

Row | Binder | SPOT peptide array binding signal intensity
59 | ANNQGPPNLPARDKS | ≤ 0

Biological target: SpBzz1-D1
Experiment: as above
How it was run: as §1

Row | Binder | SPOT peptide array binding signal intensity
60 | ANNQGPPNLPARDKS | 6

Biological target: SpBzz1-D2
Experiment: as above
How it was run: as §1

Row | Binder | SPOT peptide array binding signal intensity
61 | ANNQGPPNLPARDKS | ≤ 0

Biological target: SpCyk3
Experiment: as above
How it was run: as §1

Row | Binder | SPOT peptide array binding signal intensity
62 | ANNQGPPNLPARDKS | ≤ 0

Biological target: SpHof1
Experiment: as above
How it was run: as §1

Row | Binder | SPOT peptide array binding signal intensity
63 | ANNQGPPNLPARDKS | 0.5

Biological target: SpHof1-2
Experiment: as above
How it was run: as §1

Row | Binder | SPOT peptide array binding signal intensity
64 | ANNQGPPNLPARDKS | 5.5

Biological target: SpHof1-3
Experiment: as above
How it was run: as §1

Row | Binder | SPOT peptide array binding signal intensity
65 | ANNQGPPNLPARDKS | 6.75

Biological target: SpHse1
Experiment: as above
How it was run: as §1

Row | Binder | SPOT peptide array binding signal intensity
66 | ANNQGPPNLPARDKS | ≤ 0

Biological target: SpLsb1
Experiment: as above
How it was run: as §1

Row | Binder | SPOT peptide array binding signal intensity
67 | ANNQGPPNLPARDKS | 91

Biological target: SpLsb4
Experiment: as above
How it was run: as §1

Row | Binder | SPOT peptide array binding signal intensity
68 | ANNQGPPNLPARDKS | 6520

Biological target: SpMyo1
Experiment: as above
How it was run: as §1

Row | Binder | SPOT peptide array binding signal intensity
69 | ANNQGPPNLPARDKS | ≤ 0

Biological target: SpNbp2
Experiment: as above
How it was run: as §1

Row | Binder | SPOT peptide array binding signal intensity
70 | ANNQGPPNLPARDKS | ≤ 0

Biological target: SpPex13
Experiment: as above
How it was run: as §1

Row | Binder | SPOT peptide array binding signal intensity
71 | ANNQGPPNLPARDKS | ≤ 0

Biological target: SpRvs167
Experiment: as above
How it was run: as §1

Row | Binder | SPOT peptide array binding signal intensity
72 | ANNQGPPNLPARDKS | 3210

Biological target: SpSla1-D1-D2
Experiment: as above
How it was run: as §1

Row | Binder | SPOT peptide array binding signal intensity
73 | ANNQGPPNLPARDKS | ≤ 0

Biological target: SpSla1-D3
Experiment: as above
How it was run: as §1

Row | Binder | SPOT peptide array binding signal intensity
74 | ANNQGPPNLPARDKS | ≤ 0
